Compounds without any hit were thinned out: in the full panel of roughly 79,000, 15% have a hit. Values without a mark were called inactive. Calls of active or inactive are those of the source. No stated cut-off is given here; in the data, active means growth inhibition above about 70%; inactive means the rest.

A short description of the assay: NCI Yeast Anticancer Drug Screen. Data for the sgs1 mgt1 strain (AID 161).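 Further: 0% = growth of cultures given vehicle only.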 The settings on record: S. cerevisiae sgs1 mgt1 strain, at 50.0 µM, stronger effect = higher value. In short, it runs like this:
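Genetically altered yeast, compound exposure, growth inhibition relative to vehicle.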
`COc1ccc(OC)c(NC(=O)c2ccc(Cl)c(Cl)c2)c1`: the growth inhibition was 5.45%.
For `C/C(Cl)=N\OC(=O)Nc1ccc([N+](=O)[O-])cc1` the value was 85.8% (active).
Turning to `Brc1ccccc1N=Nc1ccccc1Br`, the growth inhibition was 0.6%.
With `COC(=O)C(Cl)=C1CC1`, the growth inhibition is -6.95%.
The result for `CC(=O)OC1CC2CCCCC2CC1[N+](C)(C)C` (stereo not drawn) reads 13.8%.
The result for `CC(C)(C(=O)O)c1ccccc1C(=O)c1ccccc1` reads 0.15%.
`CCC1=C(C(C)=O)[C@@H]2CCCCC(C(=O)OC)[C@@H]2C1=O` (stereo partly drawn): the growth inhibition was -20.8%.
`Nc1cc2[nH]cnc2c(=O)[nH]1`: the growth inhibition is 32.4%.
For `Cc1nn(-c2nc(-c3ccc(Br)cc3)cs2)c(C)c1C` the value was -9.95%; for `Cc1cc(-c2ccc(Cl)cc2)c(C#N)c(=S)n1C1OC(CO)C(O)C(O)C1O` (stereo not drawn), -5.3%.
The result for `C/C=C/Sc1ccccc1C(=O)O` reads -9.55%.
For `C/C(=N/NC(N)=O)c1c(C)c(Cl)cc(Cl)c1OCCCC(C)C` the value was 0.45%.
`CN(C)c1ccc(/C=C(\C#N)c2cccc(F)c2)cc1`: the growth inhibition was 1.5%.
For `COc1ccccc1/C=C(\C#N)C(=O)O` the value was -0.75%; for `O=C(CC(=O)N1N=C(n2ccc3ccccc32)CC1c1ccccc1)Nc1cccc(Cl)c1` (stereo not drawn), -11.8%; for `CC(=O)OC1C/C(C)=C/CCC(C)/C=C/C2(C)CCC(C(C)(C)O)C12` (stereo not drawn), 11.9%.
The result for `C[N+](C)(C)c1cc2c(nn1)Nc1ccccc1S2` reads -2.75%; that for `CCCCCCCCCCCCCCCC(=O)ON1C(=S)NC(C)(c2ccccc2)C1=S` (stereo not drawn), 9.15%.

These data come from PubChem BioAssay (NCI).
